# Data taken from PubChem BioAssay (NCATS).
# Inconclusive results are not listed. A call without a number means that no potency is given here. Active and inactive are the calls of the source. The call rests on the fitted dose curve; in most records, active means well fitted cell-killing curve with a large enough effect; inconclusive means small, poorly fitted or top-dose-only effect, or effect the other way; inactive means flat fitted curve, though single readings scatter.
# Test: qHTS of pediatric cancer cell lines to identify multiple opportunities for drug repurposing: Confirmatory screen for control Hh wild type fibroblast cells (AID 1347121); further: nearly all actives have a fitted effect of over 70% in size
# Details: viability qHTS; series mostly up to 45.9 µM
# How it was run: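 Viability after 48 h compound treatment at 37C, 500-1,000 cells/well, read as ATP luminescence with CellTiter-Glo. Primary screens used 11-point (MIPE, 0.78 nM-46 µM) or 8-point (NPC, 0.59 nM-46 µM) final concentrations; follow-up screens used 11-point dilutions.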
# Potency means the concentration at half of the fitted maximal effect.
row,Structure (SMILES),Potency
1,CC=C(C)C(=O)O[C@H]1C(C)=C[C@]23C(=O)[C@@H](C=C(CO)[C@@H](O)[C@]12O)[C@H]1[C@@H](C[C@H]3C)C1(C)C,inactive
2,CO[C@H]1C[C@@H]2CC[C@@H](C)[C@@](O)(O2)C(=O)C(=O)N2CCCC[C@@H]2C(=O)O[C@H]([C@H](C)C[C@@H]2CC[C@H](OCCO)[C@H](OC)C2)CC(=O)[C@H](C)C=C(C)[C@@H](O)[C@@H](OC)C(=O)[C@H](C)C[C@H](C)C=CC=CC=C1C,inactive
3,O=C1NC(=O)C(=Cc2ccc3c(c2)OC(F)(F)O3)S1,inactive
4,CO[C@H]1C[C@@H]2CC[C@@H](C)[C@@](O)(O2)C(=O)C(=O)N2CCCC[C@@H]2C(=O)O[C@H]([C@H](C)C[C@@H]2CC[C@H](OP(C)(C)=O)[C@H](OC)C2)CC(=O)[C@H](C)C=C(C)[C@@H](O)[C@@H](OC)C(=O)[C@H](C)C[C@H](C)C=CC=CC=C1C,inactive
5,CC(=O)Nc1ccc([C@H](C)C(=O)Nc2ncc(C(C)C)s2)cc1,inactive
6,CC[C@@H]1C=C(C)C[C@H](C)C[C@H](OC)[C@H]2O[C@@](O)(C(=O)C(=O)N3CCCC[C@@H]3C(=O)O[C@H](C(C)=C[C@@H]3CC[C@H](Cl)[C@H](OC)C3)[C@H](C)[C@@H](O)CC1=O)[C@H](C)C[C@H]2OC,inactive
7,O=C(NCc1ccncc1)C12C[C@H]3C[C@@H](C1)CC(c1ccc(Cl)cc1)(C3)C2,inactive
8,COc1ccc2c(Oc3ccc(NC(=O)c4c(C)n(CC(C)(C)O)n(-c5ccccc5)c4=O)cc3F)ccnc2c1,inactive
9,O=c1cc(-c2ccc(O)cc2)oc2cc(O)cc(O)c12,inactive
10,NS(=O)(=O)c1cccc2c1C(=O)c1cccc(O)c1C2=O,2930 nM (active)
